In PubChem BioAssay (NCI):
The panel holds about 83,000 compounds, 20% with a hit somewhere; the sample as a whole holds those more often.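 Negative percent growth values reflect cell death: -40 means 40% of the cells present at the start died, and -100 means all died.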 Values without a mark were called inactive. Calls of active or inactive are those of the source. The calls were made as follows: active = growth percent below 10; inactive = the rest.

The molecules below were run on K-562 leukemia (assay: NCI-60 one-dose screen, 48 h (100 = growth as untreated, 0 = no growth, -100 = all killed)). Details: 10 µM unless noted.

**Q.** `Nc1ccc(CCCCc2ccccc2)c(Cl)c1` was tested. Which growth did it give?
**A.** 90.1%

**Q.** For `Nc1ccc(S(=O)(=O)Nc2ccsc2-c2nc(-c3ccccc3)no2)cc1`, which growth is on record?
**A.** 13.5%

**Q.** With `C=C(CNCCc1ccc(O)cc1)[C@@H]1CC[C@]2(COC3CCCCO3)CC[C@]3(C)[C@H](CC[C@@H]4[C@@]5(C)CCC(NCCO)C(C)(C)[C@@H]5CC[C@]43C)[C@@H]12` (stereo partly drawn) as the molecule, how does the growth read?
**A.** -66.1% (active)

**Q.** With `OC(COc1cccc2ccccc12)CN1CCN(c2ccccc2)CC1` (stereo not drawn) as the molecule, how does the growth read?
**A.** 114%

**Q.** How did the growth turn out when `Cc1[nH]c(-c2nc3ccccc3[nH]2)c(C)c1C(=O)N1CCc2sccc2C1` was run?
**A.** 82.9%

**Q.** With `CC(C)n1nc(C#Cc2cccc(NC(=O)c3cccc(C(F)(F)F)c3)c2)c2c(N)ncnc21` as the molecule, how does the growth read?
**A.** -22.6% (active)

**Q.** With `Cc1cc(NS(=O)(=O)c2ccccc2)c(OS(=O)(=O)c2ccccc2)cc1C` as the molecule, how does the growth read?
**A.** 88.8%

**Q.** `OCCCCc1nccc2c1[nH]c1ccccc12` was tested. Which growth did it give?
**A.** 79.8%

**Q.** For `C=C(C)[C@@H]1CC[C@]2(CNCCO)CC[C@]3(C)[C@H](CC[C@@H]4[C@@]5(C)CCC(N)[C@@](C)(CO)[C@@H]5CC[C@]43C)[C@@H]12` (stereo partly drawn), which growth is on record?
**A.** -63.2% (active)

**Q.** `OC(c1cccc(OCc2ccccc2)c1)c1nnc(-c2ccccc2)o1` (stereo not drawn) was tested. Which growth did it give?
**A.** 91%

**Q.** For `Cl.[Pt].[c-]1ccccc1-c1ccccn1.c1ccc(P(c2ccccc2)C([PH+](c2ccccc2)c2ccccc2)[PH+](c2ccccc2)c2ccccc2)cc1`, which growth is on record?
**A.** 11%

**Q.** `COc1cc2c(c(OC)c1OC)C(=O)/C(=C/c1cc(C)c(O)c(C)c1)S2` was tested. Which growth did it give?
**A.** 21.3%

**Q.** Which growth does the source give for `O=C(Nc1ccccn1)[C@H](O)[C@@H](O)C(=O)N1CCOCC1` here?
**A.** 115%

**Q.** `CC(C)(C)N1CC(OC(N)=O)C1` was tested. Which growth did it give?
**A.** 130%

**Q.** For `O=C(NC1CCOCC1)c1ccc2c(c1)CN(c1ncc(Cc3cccc(-n4cccn4)c3)s1)CC2`, which growth is on record?
**A.** 58.7%

**Q.** Which growth does the source give for `CN1C[C@@H](c2ccc(Cl)cc2)[C@]2(NC(=S)N(c3ccc(F)c(Cl)c3)C2=O)[C@@]12C(=O)NC1C=CC(Cl)=C[C@H]12` (stereo partly drawn) here?
**A.** 10.3%

**Q.** How did the growth turn out when `CCCN1CCN(c2ccc3nc(-c4ccc5nc(-c6ccc(OCC)c(OCC)c6)[nH]c5c4)[nH]c3c2)CC1` was run?
**A.** -5.53% (active)

**Q.** `NC(=S)c1csc(CCNC(=O)c2ccccc2)n1` was tested. Which growth did it give?
**A.** 110%

**Q.** With `CCN(CCO)CC(=O)c1cc(Cl)cc(Cl)c1Cl` as the molecule, how does the growth read?
**A.** 99.2%

**Q.** Which growth does the source give for `C=CC(=O)Nc1cccc(C)c1Nc1cc(-c2cccnc2Cc2c(C)c(OC)cc(OC)c2C)ncn1` here?
**A.** -11.1% (active)

**Q.** Which growth does the source give for `N#Cc1c(NC(=O)c2ccccc2I)sc2c1CCCC2` here?
**A.** 14.8%

**Q.** `C#CC[C@H](N)C(=O)O` was tested. Which growth did it give?
**A.** 96.8% [20 µM]

**Q.** How did the growth turn out when `COc1ccc(-n2ncn(CCCCCCn3cnn(-c4ccc(OC)cc4)c3=O)c2=O)cc1` was run?
**A.** 72.7%

**Q.** With `CC(C)OC(=O)OCOP(=O)(OCOC(=O)OC(C)C)C1CCCN(O)C1=O` (stereo not drawn) as the molecule, how does the growth read?
**A.** 30.3%

**Q.** `O=C(/C=C/C12c3ccccc3C(c3ccccc31)C1C(=O)N(c3ccc(Cl)cc3)C(=O)C12)c1ccccn1` (stereo not drawn) was tested. Which growth did it give?
**A.** 4.62% (active)

**Q.** `Cc1ccc(S(=O)(=O)N(CC[C@@H]2C[C@H]2c2cc3ccccc3o2)C(=O)NC2CCCCC2)cc1` was tested. Which growth did it give?
**A.** 91.1%

**Q.** `COc1cc2c(cc1OC)-c1ccc3cc4c(cc3c1N(CCCN1CCCCC1)C2)OCO4` was tested. Which growth did it give?
**A.** 16.9%

**Q.** `COc1cc2cc(Oc3ccc(NC(=O)Nc4cc(C(F)(F)F)cc(C(F)(F)F)c4)cc3)c(C)nc2cc1OCCN1CCCCC1` was tested. Which growth did it give?
**A.** -49.3% (active)

**Q.** Which growth does the source give for `CCN(CC)CCOC(=O)Nc1ccccc1Cl` here?
**A.** 94.8%

**Q.** With `COc1cc(CNC(=O)/C=C/C=C/c2ccc3c(c2)OCO3)ccc1OCc1cn(-c2ccc(Cl)c(Cl)c2)nn1` as the molecule, how does the growth read?
**A.** 5.49% (active)

**Q.** Which growth does the source give for `N#C/C=C(\c1ccc([N+](=O)[O-])cc1)n1nnc2cc(Cl)c(Cl)cc21` here?
**A.** 13.9%

**Q.** `CNC(=O)c1c(NC(=O)c2ccc(C(C)(C)C)cc2)sc2c1CCC(=O)C2` was tested. Which growth did it give?
**A.** 5.54% (active)

**Q.** `CCCCOc1ccc(NC(=O)n2nc(N=NN(C)C)c3ccc(Cl)cc32)cc1` was tested. Which growth did it give?
**A.** 93.7%

**Q.** For `CC[C@@H](C[C@H](CCO)c1ccccc1)c1cc2ccccc2o1`, which growth is on record?
**A.** 77.7%

**Q.** With `N=c1ccn2c(n1)OC1C(O)C(CO)OC12` (stereo not drawn) as the molecule, how does the growth read?
**A.** 94.5%

**Q.** `Cc1cc(N2CCCCC2)nc(N(CCNc2ccnc3cc(Cl)ccc23)Cc2ccccn2)n1` was tested. Which growth did it give?
**A.** 7.83% (active)

**Q.** With `CCOc1ccc2nc(-c3cccc(OCC(=O)NC(C)C)c3)nc(Nc3ccc(-c4cn[nH]c4)cc3)c2c1` as the molecule, how does the growth read?
**A.** -17.1% (active)

**Q.** Which growth does the source give for `C=C1C(=O)O[C@H]2[C@H]1CC/C(Cn1cc(CNCCc3c[nH]c4ccc(Cl)cc34)nn1)=C\CC[C@@]1(C)O[C@@H]21` here?
**A.** 2.7% (active)

**Q.** Which growth does the source give for `CS(=O)(=O)c1ccc(-c2nc3cc(Cl)ccc3n2CC(=O)N/N=C/c2ccc(Cl)cc2)cc1` here?
**A.** 17%

These molecules were tested on MALME-3M melanoma in the same assay as above. Details: 10 µM unless noted.

**Q.** For `Nc1ccc(CCCCc2ccccc2)c(Cl)c1`, which growth is on record?
**A.** 106%

**Q.** For `Nc1ccc(S(=O)(=O)Nc2ccsc2-c2nc(-c3ccccc3)no2)cc1`, which growth is on record?
**A.** 70.5%

**Q.** With `C=C(CNCCc1ccc(O)cc1)[C@@H]1CC[C@]2(COC3CCCCO3)CC[C@]3(C)[C@H](CC[C@@H]4[C@@]5(C)CCC(NCCO)C(C)(C)[C@@H]5CC[C@]43C)[C@@H]12` (stereo partly drawn) as the molecule, how does the growth read?
**A.** -86.4% (active)

**Q.** With `OC(COc1cccc2ccccc12)CN1CCN(c2ccccc2)CC1` (stereo not drawn) as the molecule, how does the growth read?
**A.** 97.7%

**Q.** How did the growth turn out when `Cc1[nH]c(-c2nc3ccccc3[nH]2)c(C)c1C(=O)N1CCc2sccc2C1` was run?
**A.** 85.9%

**Q.** With `CC(C)n1nc(C#Cc2cccc(NC(=O)c3cccc(C(F)(F)F)c3)c2)c2c(N)ncnc21` as the molecule, how does the growth read?
**A.** -39% (active)

**Q.** Which growth does the source give for `Cc1cc(NS(=O)(=O)c2ccccc2)c(OS(=O)(=O)c2ccccc2)cc1C` here?
**A.** 113%

**Q.** `OCCCCc1nccc2c1[nH]c1ccccc12` was tested. Which growth did it give?
**A.** 115%

**Q.** `C=C(C)[C@@H]1CC[C@]2(CNCCO)CC[C@]3(C)[C@H](CC[C@@H]4[C@@]5(C)CCC(N)[C@@](C)(CO)[C@@H]5CC[C@]43C)[C@@H]12` (stereo partly drawn) was tested. Which growth did it give?
**A.** -84.2% (active)

**Q.** How did the growth turn out when `OC(c1cccc(OCc2ccccc2)c1)c1nnc(-c2ccccc2)o1` (stereo not drawn) was run?
**A.** 92.1%

**Q.** Which growth does the source give for `Cl.[Pt].[c-]1ccccc1-c1ccccn1.c1ccc(P(c2ccccc2)C([PH+](c2ccccc2)c2ccccc2)[PH+](c2ccccc2)c2ccccc2)cc1` here?
**A.** -9.83% (active)

**Q.** Which growth does the source give for `COc1cc2c(c(OC)c1OC)C(=O)/C(=C/c1cc(C)c(O)c(C)c1)S2` here?
**A.** 45.6%

**Q.** How did the growth turn out when `O=C(Nc1ccccn1)[C@H](O)[C@@H](O)C(=O)N1CCOCC1` was run?
**A.** 114%

**Q.** With `CC(C)(C)N1CC(OC(N)=O)C1` as the molecule, how does the growth read?
**A.** 106%

**Q.** `O=C(NC1CCOCC1)c1ccc2c(c1)CN(c1ncc(Cc3cccc(-n4cccn4)c3)s1)CC2` was tested. Which growth did it give?
**A.** 64.1%

**Q.** With `CN1C[C@@H](c2ccc(Cl)cc2)[C@]2(NC(=S)N(c3ccc(F)c(Cl)c3)C2=O)[C@@]12C(=O)NC1C=CC(Cl)=C[C@H]12` (stereo partly drawn) as the molecule, how does the growth read?
**A.** 91.2%

**Q.** How did the growth turn out when `CCCN1CCN(c2ccc3nc(-c4ccc5nc(-c6ccc(OCC)c(OCC)c6)[nH]c5c4)[nH]c3c2)CC1` was run?
**A.** -82.4% (active)

**Q.** For `NC(=S)c1csc(CCNC(=O)c2ccccc2)n1`, which growth is on record?
**A.** 125%

**Q.** Which growth does the source give for `CCN(CCO)CC(=O)c1cc(Cl)cc(Cl)c1Cl` here?
**A.** 98.2%

**Q.** With `C=CC(=O)Nc1cccc(C)c1Nc1cc(-c2cccnc2Cc2c(C)c(OC)cc(OC)c2C)ncn1` as the molecule, how does the growth read?
**A.** 66.1%

**Q.** For `N#Cc1c(NC(=O)c2ccccc2I)sc2c1CCCC2`, which growth is on record?
**A.** 60.9%

**Q.** How did the growth turn out when `C#CC[C@H](N)C(=O)O` was run?
**A.** 97% [20 µM]

**Q.** With `COc1ccc(-n2ncn(CCCCCCn3cnn(-c4ccc(OC)cc4)c3=O)c2=O)cc1` as the molecule, how does the growth read?
**A.** 95.7%

**Q.** With `CC(C)OC(=O)OCOP(=O)(OCOC(=O)OC(C)C)C1CCCN(O)C1=O` (stereo not drawn) as the molecule, how does the growth read?
**A.** 41.1%

**Q.** With `O=C(/C=C/C12c3ccccc3C(c3ccccc31)C1C(=O)N(c3ccc(Cl)cc3)C(=O)C12)c1ccccn1` (stereo not drawn) as the molecule, how does the growth read?
**A.** -52% (active)

**Q.** Which growth does the source give for `Cc1ccc(S(=O)(=O)N(CC[C@@H]2C[C@H]2c2cc3ccccc3o2)C(=O)NC2CCCCC2)cc1` here?
**A.** 96.1%

**Q.** `COc1cc2c(cc1OC)-c1ccc3cc4c(cc3c1N(CCCN1CCCCC1)C2)OCO4` was tested. Which growth did it give?
**A.** 76.7%

**Q.** With `COc1cc2cc(Oc3ccc(NC(=O)Nc4cc(C(F)(F)F)cc(C(F)(F)F)c4)cc3)c(C)nc2cc1OCCN1CCCCC1` as the molecule, how does the growth read?
**A.** -86.2% (active)

**Q.** With `CCN(CC)CCOC(=O)Nc1ccccc1Cl` as the molecule, how does the growth read?
**A.** 95.7%

**Q.** `COc1cc(CNC(=O)/C=C/C=C/c2ccc3c(c2)OCO3)ccc1OCc1cn(-c2ccc(Cl)c(Cl)c2)nn1` was tested. Which growth did it give?
**A.** -54.7% (active)

**Q.** `N#C/C=C(\c1ccc([N+](=O)[O-])cc1)n1nnc2cc(Cl)c(Cl)cc21` was tested. Which growth did it give?
**A.** 40.7%

**Q.** `CNC(=O)c1c(NC(=O)c2ccc(C(C)(C)C)cc2)sc2c1CCC(=O)C2` was tested. Which growth did it give?
**A.** -12.8% (active)

**Q.** `CCCCOc1ccc(NC(=O)n2nc(N=NN(C)C)c3ccc(Cl)cc32)cc1` was tested. Which growth did it give?
**A.** 122%

**Q.** How did the growth turn out when `CC[C@@H](C[C@H](CCO)c1ccccc1)c1cc2ccccc2o1` was run?
**A.** 103%

**Q.** Which growth does the source give for `N=c1ccn2c(n1)OC1C(O)C(CO)OC12` (stereo not drawn) here?
**A.** 43.5%

**Q.** With `Cc1cc(N2CCCCC2)nc(N(CCNc2ccnc3cc(Cl)ccc23)Cc2ccccn2)n1` as the molecule, how does the growth read?
**A.** 74.1%

**Q.** How did the growth turn out when `CCOc1ccc2nc(-c3cccc(OCC(=O)NC(C)C)c3)nc(Nc3ccc(-c4cn[nH]c4)cc3)c2c1` was run?
**A.** -66% (active)

**Q.** How did the growth turn out when `C=C1C(=O)O[C@H]2[C@H]1CC/C(Cn1cc(CNCCc3c[nH]c4ccc(Cl)cc34)nn1)=C\CC[C@@]1(C)O[C@@H]21` was run?
**A.** 53.9%

**Q.** With `CS(=O)(=O)c1ccc(-c2nc3cc(Cl)ccc3n2CC(=O)N/N=C/c2ccc(Cl)cc2)cc1` as the molecule, how does the growth read?
**A.** 46.6%
